# PubChem BioAssay (NCATS)
# Several values for one entry are separate records, joined by “and”; a condition that tells them apart may be missing. Equal values may be shown once. Values without a mark were called inactive. Results filed as inconclusive are left out. Where a call stands in place of a potency, no number is given. A structure can be active in one record and inactive in another. Activity calls are given as the source filed them. Unless noted, calls follow the shape of the dose curve; as a rule, active = well fitted curve in the direction sought with a large enough effect; inconclusive = small, poorly fitted or top-dose-only effect, or another doubt; inactive = no such curve, though single readings can be large; an effect the other way counts as inactive or inconclusive.
# Key:
# [1] = Inducers of the Endoplasmic Reticulum Stress Response (ERSR) in human glioma: Validation (AID 504836)
# Method in brief: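 Stably transfected U87-MG human glioma cells carrying a GRP78-based luminescent sensor were seeded at 1000 cells/well, pin-dosed with compounds and incubated 16 h. Luciferase reagent was then added, and end-point luminescence was read after 10 min at room temperature.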
# [2] = target: Phosphoglycerate kinase, glycosomal (Trypanosoma brucei brucei) (UniProt P07378); assay: qHTS Validation Assay to Find Inhibitors of Phosphoglycerate Kinase (AID 504547)
# Phosphoglycerate kinase, glycosomal (Trypanosoma brucei brucei), sequence (P07378 whole entry, looked up): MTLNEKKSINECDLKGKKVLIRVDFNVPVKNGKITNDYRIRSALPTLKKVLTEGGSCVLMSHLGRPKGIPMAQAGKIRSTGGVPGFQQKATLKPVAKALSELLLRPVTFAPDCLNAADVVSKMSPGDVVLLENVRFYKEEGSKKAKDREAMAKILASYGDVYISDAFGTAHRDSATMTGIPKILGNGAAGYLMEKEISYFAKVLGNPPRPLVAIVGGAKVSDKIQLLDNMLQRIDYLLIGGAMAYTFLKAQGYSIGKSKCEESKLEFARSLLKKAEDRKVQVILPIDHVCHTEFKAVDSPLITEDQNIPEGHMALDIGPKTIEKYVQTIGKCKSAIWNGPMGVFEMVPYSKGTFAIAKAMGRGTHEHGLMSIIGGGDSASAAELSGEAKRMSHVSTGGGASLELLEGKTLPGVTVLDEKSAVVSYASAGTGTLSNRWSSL
# Method in brief: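 Substrate/PGK mix plus compound; reaction started with GAPDH (100nM final) to form 1,3-BPG; 60 min RT; Kinase-Glo Plus 10 min; luminescence. TEA 100mM pH 7.6, MgCl2 5mM, Tween-20 0.01%.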
# [3] = target: phosphoglycerate mutase (Leishmania major) (UniProt Q4Q090); assay: qHTS Validation Assay to Find Inhibitors of Phosphoglycerate Mutase (AID 504548); also: series mostly up to about 58 µM
# phosphoglycerate mutase (Leishmania major), sequence (Q4Q090 1-553): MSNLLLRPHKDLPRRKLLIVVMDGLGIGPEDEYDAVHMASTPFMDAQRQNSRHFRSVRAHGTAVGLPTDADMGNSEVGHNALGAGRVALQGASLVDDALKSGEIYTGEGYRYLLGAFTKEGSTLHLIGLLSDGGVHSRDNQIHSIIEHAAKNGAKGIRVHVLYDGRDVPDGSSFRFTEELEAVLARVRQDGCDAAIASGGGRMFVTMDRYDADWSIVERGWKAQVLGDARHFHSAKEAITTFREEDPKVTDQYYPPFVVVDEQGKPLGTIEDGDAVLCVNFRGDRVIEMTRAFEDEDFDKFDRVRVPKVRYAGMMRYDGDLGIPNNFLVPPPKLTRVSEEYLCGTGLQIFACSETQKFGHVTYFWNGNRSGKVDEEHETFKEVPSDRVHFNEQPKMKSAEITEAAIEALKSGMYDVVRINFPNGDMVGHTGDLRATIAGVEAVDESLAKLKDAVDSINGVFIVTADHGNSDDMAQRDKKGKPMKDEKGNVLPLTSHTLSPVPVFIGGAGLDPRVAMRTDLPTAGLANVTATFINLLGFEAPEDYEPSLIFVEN
# Method in brief: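 Lm PGAM 1.25nM final; 100 mM TEA pH 7.6, 5 mM MgCl2, 0.01% Tween-20; 45 min RT; Kinase-GloPlus, 10 min; end-point luminescence. Enzyme-free wells as negative controls.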
# [4] = target: Ubiquitin carboxyl-terminal hydrolase 1 (Homo sapiens) (UniProt O94782); assay: Inhibitors of USP1/UAF1: Pilot qHTS (AID 504865); also: nearly all actives have a fitted effect of over 35% in size; also: potency is read from the fitted curve at half-maximal effect;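 as to activity change, negative = inhibition: rhodamine fluorescence freed from ubiquitin-rhodamine substrate followed over time; top concentration of the series differs between compounds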
# Ubiquitin carboxyl-terminal hydrolase 1 (Homo sapiens), sequence (O94782 whole entry, looked up): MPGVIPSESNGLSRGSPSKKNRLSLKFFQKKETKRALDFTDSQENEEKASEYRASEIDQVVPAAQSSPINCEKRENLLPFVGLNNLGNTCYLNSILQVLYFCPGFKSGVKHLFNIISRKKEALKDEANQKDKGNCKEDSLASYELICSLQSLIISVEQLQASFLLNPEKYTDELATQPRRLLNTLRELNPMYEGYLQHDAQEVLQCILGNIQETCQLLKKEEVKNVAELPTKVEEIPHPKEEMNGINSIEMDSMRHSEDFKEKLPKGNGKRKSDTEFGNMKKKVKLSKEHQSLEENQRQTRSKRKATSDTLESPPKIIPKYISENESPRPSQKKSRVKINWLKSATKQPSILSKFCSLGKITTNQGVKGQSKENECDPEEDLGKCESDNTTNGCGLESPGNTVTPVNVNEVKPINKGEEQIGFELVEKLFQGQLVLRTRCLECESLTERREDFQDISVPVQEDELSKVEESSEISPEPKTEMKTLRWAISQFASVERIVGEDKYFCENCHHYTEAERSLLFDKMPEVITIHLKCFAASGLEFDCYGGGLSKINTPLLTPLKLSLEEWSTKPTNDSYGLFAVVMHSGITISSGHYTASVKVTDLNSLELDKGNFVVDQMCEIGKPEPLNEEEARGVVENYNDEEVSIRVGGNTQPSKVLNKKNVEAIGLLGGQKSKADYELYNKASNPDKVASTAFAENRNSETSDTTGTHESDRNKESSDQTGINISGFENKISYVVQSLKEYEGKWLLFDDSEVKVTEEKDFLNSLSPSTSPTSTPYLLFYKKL
# Method in brief: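 Kinetic fluorescence assay: 1nM USP1/UAF1, 15 min compound preincubation, then 150nM Ub-Rho; 480/540 nm.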
# [5] = qHTS for Inhibitors of ATXN expression: Validation of Cytotoxic Assay (AID 588349)
# Method in brief: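 HEK293 cells treated with titrated compound for 72 hr at 37 degrees C; viability read as intracellular ATP by CellTiter Glo luminescence.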
# [6] = qHTS for Inhibitors of ATXN expression: Validation (AID 588378); also: series mostly up to about 57 µM; nearly all actives have a fitted effect of over 75% in size
# Method in brief: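 Validation of ATXN2 expression inhibitors uses a cell-based luciferase fusion reporter in HEK293 cells, with 24 h compound exposure and paired viability (fluorescence) and reporter (luminescence) end-point reads.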
# [7] = target: Estrogen receptor (Homo sapiens) (UniProt P03372); assay: qHTS assay for small molecule antagonists of estrogen receptor alpha signaling (AID 588513; active = well fitted curve in the direction sought with a large enough effect in the signal ratio, with a control signal flat, not every such curve was filed as active; the % refers to the signal ratio)
# Estrogen receptor (Homo sapiens), sequence (P03372 whole entry, looked up): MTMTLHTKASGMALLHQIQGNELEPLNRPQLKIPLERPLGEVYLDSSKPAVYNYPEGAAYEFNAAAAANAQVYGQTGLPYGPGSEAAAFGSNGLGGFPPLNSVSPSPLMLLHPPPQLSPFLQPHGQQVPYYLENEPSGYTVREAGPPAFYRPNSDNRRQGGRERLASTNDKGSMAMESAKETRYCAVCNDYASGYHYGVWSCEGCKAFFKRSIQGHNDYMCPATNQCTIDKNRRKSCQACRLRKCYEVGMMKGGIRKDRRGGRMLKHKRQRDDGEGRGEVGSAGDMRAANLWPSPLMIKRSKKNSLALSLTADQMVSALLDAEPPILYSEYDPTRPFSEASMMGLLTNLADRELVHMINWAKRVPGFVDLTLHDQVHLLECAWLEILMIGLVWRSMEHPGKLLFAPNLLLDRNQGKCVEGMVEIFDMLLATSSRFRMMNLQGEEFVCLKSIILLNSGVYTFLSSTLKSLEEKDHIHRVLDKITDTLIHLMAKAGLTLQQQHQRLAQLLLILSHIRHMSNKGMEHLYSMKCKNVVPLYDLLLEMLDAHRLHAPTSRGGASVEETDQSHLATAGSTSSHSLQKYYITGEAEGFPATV
# Method in brief: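 Cells were plated at 5000/well and incubated 4 h at 37 C. Compounds were added as 1:2 dilution series, duplicates. 17-beta-estradiol (0.5nM final) was added for 18 h before CCF4 detection.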
# [8] = target: Estrogen receptor (Homo sapiens) (UniProt P03372); assay: qHTS assay for small molecule agonists of estrogen receptor alpha signaling (AID 588514; calls by dose curve; also: nearly all actives have a fitted effect of over 70% in size; also: potency is read from the fitted curve at half-maximal effect)
# Method in brief: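 ER-alpha-UAS-bla GripTite HEK293 cells, 5000/well in 2% charcoal/dextran-stripped FBS medium, treated with compound titrations 18 h at 37 C. CCF4 beta-lactamase read by fluorescence after 2 h RT; normalised to 20 nM 17-beta-estradiol (100%) and DMSO (0%), Hill fit for EC50 and efficacy.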
# [9] = target: Androgen receptor (Homo sapiens) (UniProt P10275); assay: qHTS assay for small molecule agonists of androgen receptor signaling (AID 588515; active = well fitted curve in the direction sought with a large enough effect in the signal ratio, with a control signal flat; the % refers to the signal ratio); conditions: AR-UAS-bla HEK293, beta-lactamase ratio, agonist 16 h; hits give high values
# Androgen receptor (Homo sapiens), sequence (P10275 whole entry, looked up): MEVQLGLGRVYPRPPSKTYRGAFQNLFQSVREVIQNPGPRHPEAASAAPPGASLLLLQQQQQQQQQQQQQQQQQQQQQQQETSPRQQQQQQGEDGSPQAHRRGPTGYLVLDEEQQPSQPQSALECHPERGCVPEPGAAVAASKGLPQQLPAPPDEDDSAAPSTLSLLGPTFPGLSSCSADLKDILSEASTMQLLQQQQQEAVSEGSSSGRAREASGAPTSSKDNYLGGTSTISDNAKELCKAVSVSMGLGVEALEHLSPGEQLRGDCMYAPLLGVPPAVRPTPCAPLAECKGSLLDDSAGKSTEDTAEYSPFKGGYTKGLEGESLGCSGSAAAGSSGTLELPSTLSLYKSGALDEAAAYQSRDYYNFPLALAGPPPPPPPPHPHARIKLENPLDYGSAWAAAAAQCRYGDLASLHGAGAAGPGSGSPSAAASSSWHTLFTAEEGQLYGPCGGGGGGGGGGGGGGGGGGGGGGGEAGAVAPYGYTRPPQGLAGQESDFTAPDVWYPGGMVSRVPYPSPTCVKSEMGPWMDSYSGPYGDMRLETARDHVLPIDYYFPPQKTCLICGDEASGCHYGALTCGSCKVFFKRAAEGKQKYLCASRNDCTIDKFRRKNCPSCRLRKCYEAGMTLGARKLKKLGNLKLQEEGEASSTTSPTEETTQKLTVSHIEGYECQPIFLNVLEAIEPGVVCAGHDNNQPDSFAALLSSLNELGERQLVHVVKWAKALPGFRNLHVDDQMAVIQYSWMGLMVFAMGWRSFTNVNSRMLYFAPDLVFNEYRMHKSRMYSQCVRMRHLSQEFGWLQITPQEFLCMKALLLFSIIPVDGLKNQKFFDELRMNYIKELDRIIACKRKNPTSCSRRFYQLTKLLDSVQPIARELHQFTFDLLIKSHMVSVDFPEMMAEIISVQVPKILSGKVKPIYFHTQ
# Method in brief: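 EC50 and efficacy came from Hill fits of titrations (up to 92 uM) normalized to 30 nM R1881 as 100% and DMSO as 0%. Compound exposure was 16 h at 37 C on AR-UAS-bla HEK293 cells, with a 405/460/530 nm CCF4 fluorescence read.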
# [10] = target: DNA dC->dU-editing enzyme APOBEC-3G (Homo sapiens) (UniProt Q9HC16); assay: qHTS for inhibitors of Vif-A3G interactions: Validation (AID 588379)
# DNA dC->dU-editing enzyme APOBEC-3G (Homo sapiens), sequence (Q9HC16 whole entry, looked up): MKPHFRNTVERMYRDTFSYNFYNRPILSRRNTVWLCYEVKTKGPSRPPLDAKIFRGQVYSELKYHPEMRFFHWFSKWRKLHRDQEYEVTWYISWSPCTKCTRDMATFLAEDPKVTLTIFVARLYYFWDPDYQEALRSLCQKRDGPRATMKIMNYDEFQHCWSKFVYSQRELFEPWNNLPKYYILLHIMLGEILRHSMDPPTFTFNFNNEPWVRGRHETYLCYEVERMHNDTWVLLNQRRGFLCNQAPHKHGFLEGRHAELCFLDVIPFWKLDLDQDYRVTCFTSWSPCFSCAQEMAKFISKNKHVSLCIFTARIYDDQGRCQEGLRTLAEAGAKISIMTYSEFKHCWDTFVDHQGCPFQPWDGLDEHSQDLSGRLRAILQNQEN
# Method in brief: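 HeLa cells stably expressing Vif and A3G-eYFP, 700 cells/well, incubated overnight at 37 deg C, then exposed to compound overnight at 37 deg C. Inhibition of Vif-mediated degradation read as increased yellow fluorescence (Ex 488/Em 500-530) by laser-scanning cytometry.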
smiles,measurement,setting,value
NC(N)=Nc1nc(CSCC/C(N)=N/S(N)(=O)=O)cs1,outcome,[1],inactive
CC(N=C(NC#N)Nc1ccncc1)C(C)(C)C (stereo not drawn),outcome,[1],inactive
CC1COc2c(N3CCN(C)CC3)c(F)cc3c(=O)c(C(=O)O)cn1c23 (stereo not drawn),outcome,[1],inactive
COc1ccc(C2CNC(=O)C2)cc1OC1CCCC1 (stereo not drawn),outcome,[1],inactive
O=C(O)CCCc1ccc(N(CCCl)CCCl)cc1,outcome,[2],inactive
same,outcome,[3],inactive
same,Potency,[4],inactive
same,outcome,[5],inactive
same,outcome,[6],inactive
same,outcome,[7],inactive
same,Potency,[8],inactive
CC(C)c1cccc(C(C)C)c1O,outcome,[2],inactive
same,outcome,[3],inactive
same,outcome,[1],inactive
same,Potency,[4],inactive
same,outcome,[5],inactive
same,outcome,[6],inactive
same,outcome,[7],inactive
same,Potency,[8],inactive
same,activation,[9],-6.9%
CN1C(=O)CCS(=O)(=O)C1c1ccc(Cl)cc1 (stereo not drawn),outcome,[2],inactive
same,outcome,[3],inactive
same,outcome,[1],inactive
same,Potency,[4],inactive
same,outcome,[5],inactive
same,outcome,[6],inactive
C1COC(NC(C2CC2)C2CC2)=N1,outcome,[1],inactive
CC(C)(C)NCC(O)c1ccccc1Cl (stereo not drawn),outcome,[2],inactive
same,outcome,[3],inactive
same,Potency,[4],inactive
same,outcome,[5],inactive
same,outcome,[6],inactive
CCCCCN(C)CCC(O)(P(=O)(O)O)P(=O)(O)O,outcome,[1],inactive
Cc1nc2ccccn2c(=O)c1CCN1CCC(C(=O)c2ccc(F)cc2)CC1,outcome,[1],inactive
CCCCC/C=C\C/C=C\C/C=C\C/C=C\CCCC(=O)NCC(=O)O,outcome,[3],inactive
same,Potency,[4],18.9 µM (active)
same,"activity change, negative = inhibition",[4],-11.7% [at 11.4 µM]
same,outcome,[5],inactive
same,outcome,[6],inactive
C[C@](N)(Cc1ccc(O)cc1)C(=O)O,outcome,[1],inactive
COCCOC(=O)C1=C(C)NC(C)=C(C(=O)OC(C)C)C1c1cccc([N+](=O)[O-])c1 (stereo not drawn),outcome,[1],inactive
CC(CCc1ccc(O)cc1)NCCc1ccc(O)c(O)c1 (stereo not drawn),outcome,[1],inactive
CCC1(C)CC(=O)NC1=O (stereo not drawn),outcome,[1],inactive
CNC[C@H](O)c1cccc(O)c1,outcome,[1],inactive
CNCCC=C1c2ccccc2CCc2ccccc21,outcome,[1],inactive
O=C(CCCN1CCC2(CC1)C(=O)NCN2c1ccccc1)c1ccc(F)cc1,outcome,[2],inactive
same,outcome,[3],inactive
same,Potency,[4],inactive
same,outcome,[6],inactive
same,outcome,[10],inactive
COc1ccc2c(c1OC)C(=O)O[C@H]2[C@@H]1c2cc3c(cc2CCN1C)OCO3,outcome,[2],inactive
same,outcome,[3],inactive
same,Potency,[4],inactive
same,outcome,[5],inactive
same,outcome,[6],inactive
NCCc1ccc(O)cc1,outcome,[2],inactive
same,outcome,[3],inactive
same,outcome,[1],inactive
same,Potency,[4],inactive
same,outcome,[5],inactive
same,outcome,[6],inactive
same,outcome,[7],inactive
same,Potency,[8],inactive
O=c1[nH]oc2c1CCNC2,outcome,[2],inactive
same,outcome,[3],inactive
same,outcome,[1],inactive
same,Potency,[4],inactive
same,outcome,[5],inactive
same,outcome,[6],inactive
same,outcome,[10],inactive
CCC1(c2ccc(N)cc2)CCC(=O)NC1=O (stereo not drawn),outcome,[2],inactive
same,outcome,[3],inactive
same,outcome,[1],inactive
same,Potency,[4],inactive
same,outcome,[5],inactive
same,outcome,[6],inactive
CN(C)CCOC(=O)COc1ccc(Cl)cc1,outcome,[1],inactive
CC(C)N(CCC(C(N)=O)(c1ccccc1)c1ccccn1)C(C)C (stereo not drawn),outcome,[2],inactive
same,outcome,[3],inactive
same,Potency,[4],inactive
same,outcome,[5],inactive
same,outcome,[6],inactive
CC(C)(C)NC[C@H](O)COc1nsnc1N1CCOCC1,outcome,[1],inactive
CC(NC(C)(C)C)C(=O)c1cccc(Cl)c1 (stereo not drawn),outcome,[2],inactive
same,outcome,[3],inactive
same,Potency,[4],inactive
same,outcome,[5],inactive
same,outcome,[6],inactive
Cc1ccc(Cl)c(Nc2ccccc2C(=O)O)c1Cl,outcome,[1],inactive
Cc1ncsc1CCCl,outcome,[2],inactive
same,outcome,[3],inactive
same,outcome,[1],inactive
same,Potency,[4],inactive
same,outcome,[5],inactive
same,outcome,[6],inactive
same,outcome,[10],inactive
c1ccc2c(c1)CCCC2C1=NCCN1 (stereo not drawn),outcome,[1],inactive
O=P1(N(CCCl)CCCl)NCCCO1 (stereo not drawn),outcome,[2],inactive
same,outcome,[3],inactive
same,Potency,[4],inactive
same,outcome,[5],inactive
same,outcome,[6],inactive
same,outcome,[7],inactive
same,Potency,[8],inactive
CCCCCCCC/C=C\CCCCCCCC(=O)NCc1ccc(O)c(OC)c1,outcome,[1],inactive
C=C(C)[C@H]1CN[C@H](C(=O)O)[C@H]1CC(=O)O,outcome,[2],inactive
same,outcome,[3],inactive
same,Potency,[4],inactive
same,outcome,[5],inactive
same,outcome,[6],inactive
COc1cc(OC)c(OC)cc1C=O,Potency,[4],inactive
same,outcome,[7],inactive
same,Potency,[8],inactive
same,activation,[9],-8.64%
NC(=O)CS(=O)C(c1ccccc1)c1ccccc1 (stereo not drawn),Potency,[4],inactive
CC1(C)C(C=C(Cl)Cl)C1C(=O)OC(C#N)c1cccc(Oc2ccccc2)c1 (stereo not drawn),Potency,[8],inactive
C[C@]12CCC(=O)C=C1CC[C@@H]1[C@@H]2CC[C@]2(C)C(=O)CC[C@@H]12,Potency,[4],inactive
same,outcome,[7],inactive
COc1c2c(cc3c1OCO3)CCN(C)C2,Potency,[4],inactive
O=C(Oc1ccccc1)c1ccccc1O,outcome,[7],inactive
COC(=O)C(c1ccccc1)C1CCCCN1 (stereo not drawn),Potency,[4],inactive
same,Potency,[8],inactive
same,activation,[9],0.332%
Clc1cccc(SC2CCNCC2)n1,Potency,[4],inactive
same,outcome,[10],inactive
NC(=O)c1cc([N+](=O)[O-])cc([N+](=O)[O-])c1,Potency,[4],inactive
Nc1ccccc1C(=O)O,Potency,[4],inactive
same,outcome,[7],inactive
same,Potency,[8],inactive
Nc1ccc([As](=O)(O)O)cc1,Potency,[4],inactive
same,Potency,[8],15.8 µM (active)
CN1C(=O)C(O)N=C(c2ccccc2)c2cc(Cl)ccc21 (stereo not drawn),Potency,[4],inactive
COP(=S)(OC)SCN1C(=O)c2ccccc2C1=O,Potency,[4],inactive
Cc1nnc2n1-c1ccc(Cl)cc1C(c1ccccc1)=NC2,Potency,[4],inactive
Cc1cc(C(C#N)c2ccc(Cl)cc2)c(Cl)cc1NC(=O)c1cc(I)cc(I)c1O (stereo not drawn),Potency,[4],50.1 µM (active)
CCCCCCC(=O)CCCCCC/C=C/C[C@@H](O)[C@H](O)[C@@](N)(CO)C(=O)O,Potency,[4],inactive
C=CCN1C[C@H](C)N([C@H](c2ccc(C(=O)N(CC)CC)cc2)c2cccc(OC)c2)C[C@H]1C,Potency,[4],inactive
same,outcome,[10],inactive
CN1CCC(O)(c2ccc(F)cc2)C(C(=O)c2ccc(F)cc2)C1 (stereo not drawn),Potency,[4],inactive
CCOP(=S)(OCC)Oc1ccc2c(C)c(Cl)c(=O)oc2c1,Potency,[4],inactive
O=C(N/N=C/c1ccc([N+](=O)[O-])o1)c1cc([N+](=O)[O-])cc([N+](=O)[O-])c1O,Potency,[4],inactive
COP(=S)(OC)Oc1ccc(SC)c(C)c1,Potency,[4],inactive
same,outcome,[7],inactive
same,Potency,[8],inactive
CCOC(=O)CC(SP(=S)(OC)OC)C(=O)OCC (stereo not drawn),Potency,[4],inactive
same,outcome,[7],inactive
same,Potency,[8],inactive
same,activation,[9],17.2% and 0.217% and -5.72%
Clc1ccc(C(c2ccc(Cl)cc2)C(Cl)(Cl)Cl)cc1,Potency,[4],inactive
O=C1c2ccccc2C(=O)c2ccccc21,Potency,[4],inactive
COP(=S)(OC)Oc1ccc(S(=O)(=O)N(C)C)cc1,Potency,[4],inactive
C[C@]12CCC(=O)C=C1CC[C@@H]1[C@@H]2CC[C@@]2(C)[C@H]1CC[C@]2(C)O,Potency,[8],12.6 µM (active)
O=C1c2ccccc2C(=O)C1C(=O)C(c1ccccc1)c1ccccc1,Potency,[4],31.6 µM (active)
CC(C)NC(C)C,Potency,[4],inactive
same,outcome,[7],inactive
same,Potency,[8],inactive
CCC(C)(C)c1ccc(O)cc1,outcome,[7],inactive
Cc1cc(=O)n(-c2ccccc2)n1C,Potency,[4],inactive
CN1C[C@H](C(=O)N[C@]2(C)O[C@@]3(O)[C@@H]4CCCN4C(=O)[C@H](Cc4ccccc4)N3C2=O)C=C2c3cccc4[nH]cc(c34)C[C@H]21,outcome,[7],inactive
same,Potency,[8],inactive
CNC(C)(C)Cc1ccccc1,Potency,[4],inactive
COc1cccc([C@@]2(O)CCCC[C@@H]2CN(C)C)c1,Potency,[4],inactive
COP(=S)(OC)Oc1cc(Cl)c(Cl)cc1Cl,Potency,[8],inactive
